Out of some 5,500 compounds screened, about 2,000 (36%) were called active. About 18% were inconclusive and are not listed. No stated cut-off is given here; in the data, active means normalized growth mostly below about 0.91 (no sharp cut-off); inconclusive means no clear call, values can overlap the other calls; inactive means mostly above about 0.92. This is one part of the list.
Test: chemical genetic growth profiling, strain panel (AID 1159580);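 further: tested at 20 µM; growth read once vehicle control cultures reached saturation at 30 °C; 1 = growth at the plate median or of vehicle wells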
Conditions: growth OD
[1] = S. cerevisiae deletion strains, locus YDR150W, strain NUM1, stronger effect = lower value
[2] = S. cerevisiae deletion strains, locus YGR078C, strain PAC10, stronger effect = lower value
[3] = S. cerevisiae deletion strains, locus YHR030C, strain SLT2, stronger effect = lower value
[4] = S. cerevisiae deletion strains, locus YJR075W, strain HOC1, stronger effect = lower value
[5] = S. cerevisiae deletion strains, locus YMR263W, strain SAP30, stronger effect = lower value
[6] = S. cerevisiae deletion strains, locus YNL128W, strain TEP1, stronger effect = lower value
[7] = S. cerevisiae deletion strains, locus YNL153C, strain GIM3, stronger effect = lower value
[8] = S. cerevisiae deletion strains, locus YPL241C, strain CIN2, stronger effect = lower value
[9] = S. cerevisiae deletion strains, locus YAL040C, strain CLN3, stronger effect = lower value
[10] = S. cerevisiae deletion strains, locus YCL061C, strain MRC1 (second series), stronger effect = lower value
[11] = S. cerevisiae deletion strains, locus YDR363W, strain ESC2, stronger effect = lower value
[12] = S. cerevisiae deletion strains, locus YER002W, strain NOP16, stronger effect = lower value
[13] = S. cerevisiae deletion strains, locus YNL175C, strain NOP13, stronger effect = lower value
[14] = S. cerevisiae deletion strains, locus YNL197C, strain WHI3, stronger effect = lower value
[15] = S. cerevisiae deletion strains, locus YNL224C, strain SQS1, stronger effect = lower value
[16] = S. cerevisiae deletion strains, locus YOR083W, strain WHI5 (second series), stronger effect = lower value

Measured: normalized growth

COc1ccc(C=C2C(=O)NC(=S)NC2=O)cc1Br
inactive: S. cerevisiae deletion strains, locus YAL013W, strain DEP1, stronger effect = lower value 1.02 | S. cerevisiae deletion strains, locus YBR229C, strain ROT2, stronger effect = lower value 1.03 | S. cerevisiae deletion strains, locus YDL101C, strain DUN1, stronger effect = lower value 1 | [1] 0.946 | S. cerevisiae deletion strains, locus YEL061C, strain CIN8, stronger effect = lower value 0.992 | [2] 0.995 | [3] 1.01 | S. cerevisiae deletion strains, locus YHR087W, strain rtc3, stronger effect = lower value 0.984 | S. cerevisiae deletion strains, locus YJR043C, strain POL32, stronger effect = lower value 0.998 | [4] 1 | S. cerevisiae deletion strains, locus YLR039C, strain RIC1, stronger effect = lower value 1.07 | S. cerevisiae deletion strains, locus YLR058C, strain SHM2 (second series), stronger effect = lower value 1 | S. cerevisiae deletion strains, locus YLR085C, strain ARP6, stronger effect = lower value 1.01 | S. cerevisiae deletion strains, locus YLR262C, strain YPT6, stronger effect = lower value 1.06 | S. cerevisiae deletion strains, locus YML094W, strain GIM5, stronger effect = lower value 1 | S. cerevisiae deletion strains, locus YMR219W, strain ESC1, stronger effect = lower value 1.01 | [5] 0.928 | [6] 1 | [7] 0.965 | S. cerevisiae deletion strains, locus YNL298W, strain CLA4 (second series), stronger effect = lower value 1 | S. cerevisiae deletion strains, locus YNL322C, strain KRE1, stronger effect = lower value 1.01 | S. cerevisiae deletion strains, locus YNR030W, strain Alg12, stronger effect = lower value 0.997 | S. cerevisiae deletion strains, locus YOL006C, strain TOP1, stronger effect = lower value 1.01 | S. cerevisiae deletion strains, locus YPL055C, strain LGE1, stronger effect = lower value 0.884 | [8] 1.02 | S. cerevisiae deletion strains, locus YPR135W, strain CTF4, stronger effect = lower value 0.968 | S. cerevisiae strains, strain wild type, stronger effect = lower value 1.01

O=C1Nc2ccc(I)cc2/C1=C/c1cc(Br)c(O)c(Br)c1
inactive: [9] 0.966 | [10] 0.995 | [1] 0.953 | [11] 0.942 | [12] 1.01 | [2] 0.919 | [4] 0.979 | [5] 0.991 | [13] 0.922 | [14] 0.97 | [15] 0.993
active: [7] 0.666 | [16] 0.665

CCO/C([O-])=N/c1c[n+](N2CCOCC2)no1
inactive: [9] 0.99 | [10] 0.99 | [11] 1.02 | [12] 1 | [5] 0.98 | S. cerevisiae deletion strains, locus YMR307W, strain GAS1, stronger effect = lower value 0.996 | [6] 1.01 | [13] 1 | [14] 0.984 | [15] 1.01 | [16] 0.995 | [8] 0.968

NC(=O)c1ncn(C2O[C@H](CO)[C@@H](O)[C@H]2O)c1N (some centres not stated)
inactive: S. cerevisiae deletion strains, locus YAL021C, strain ccr4, stronger effect = lower value 1.04 | S. cerevisiae deletion strains, locus YAL026C, strain drs2, stronger effect = lower value 1.03 | S. cerevisiae deletion strains, locus YAL030W, strain snc1, stronger effect = lower value 1.03 | S. cerevisiae deletion strains, locus YBL061C, strain skt5, stronger effect = lower value 1.04 | S. cerevisiae deletion strains, locus YBR009C, strain hhf1, stronger effect = lower value 1.07 | S. cerevisiae deletion strains, locus YBR023C, strain chs3, stronger effect = lower value 1.02 | S. cerevisiae deletion strains, locus YBR171W, strain sec66, stronger effect = lower value 1.05 | S. cerevisiae deletion strains, locus YBR231C, strain swc5, stronger effect = lower value 1.04 | S. cerevisiae deletion strains, locus YBR279W, strain paf1, stronger effect = lower value 1.02 | S. cerevisiae deletion strains, locus YCL011C, strain gbp2, stronger effect = lower value 1.04 | S. cerevisiae deletion strains, locus YCL016C, strain dcc1, stronger effect = lower value 1.03 | S. cerevisiae deletion strains, locus YCL061C, strain MRC1, stronger effect = lower value 1.04 | S. cerevisiae deletion strains, locus YCL069W, strain vba3, stronger effect = lower value 1.03 | S. cerevisiae deletion strains, locus YCR088W, strain abp1, stronger effect = lower value 1.03 | S. cerevisiae deletion strains, locus YDL005C, strain med2, stronger effect = lower value 1.04 | S. cerevisiae deletion strains, locus YDL040C, strain nat1, stronger effect = lower value 1.03 | S. cerevisiae deletion strains, locus YDR001C, strain nth1, stronger effect = lower value 1.03 | S. cerevisiae deletion strains, locus YDR069C, strain doa4, stronger effect = lower value 1.03 | S. cerevisiae deletion strains, locus YDR137W, strain rgp1, stronger effect = lower value 1.04 | S. cerevisiae deletion strains, locus YDR159W, strain sac3, stronger effect = lower value 1.05 | S. cerevisiae deletion strains, locus YDR195W, strain ref2 1.02 | S. cerevisiae deletion strains, locus YDR297W, strain sur2, stronger effect = lower value 1.03 | S. cerevisiae deletion strains, locus YDR334W, strain swr1, stronger effect = lower value 1.04 | S. cerevisiae deletion strains, locus YDR335W, strain msn5, stronger effect = lower value 1.03 | S. cerevisiae deletion strains, locus YDR392W, strain spt3, stronger effect = lower value 1 | S. cerevisiae deletion strains, locus YEL003W, strain gim4, stronger effect = lower value 1.03 | S. cerevisiae deletion strains, locus YEL037C, strain rad23, stronger effect = lower value 1.03 | S. cerevisiae deletion strains, locus YEL061C, strain CIN8 (second series), stronger effect = lower value 1.03 | S. cerevisiae deletion strains, locus YER015W, strain faa2, stronger effect = lower value 1.04 | S. cerevisiae deletion strains, locus YER016W, strain bim1, stronger effect = lower value 1.03 | S. cerevisiae deletion strains, locus YER111C, strain swi4, stronger effect = lower value 1.04 | S. cerevisiae deletion strains, locus YER155C, strain BEM2 (second series), stronger effect = lower value 1.06 | S. cerevisiae deletion strains, locus YFR010W, strain ubp6, stronger effect = lower value 1.04 | S. cerevisiae deletion strains, locus YGL167C, strain pmr1, stronger effect = lower value 1.04 | S. cerevisiae deletion strains, locus YGL173C, strain kem1, stronger effect = lower value 1.04 | S. cerevisiae deletion strains, locus YGL227W, strain vid30, stronger effect = lower value 1.04 | S. cerevisiae deletion strains, locus YGL240W, strain doc1, stronger effect = lower value 1.06 | S. cerevisiae deletion strains, locus YGL253W, strain hxk2, stronger effect = lower value 1.04 | S. cerevisiae deletion strains, locus YHR013C, strain ard1, stronger effect = lower value 1.03 | S. cerevisiae deletion strains, locus YHR027C, strain rpn1, stronger effect = lower value 1.03 | [3] 0.991 | S. cerevisiae deletion strains, locus YHR079C, strain IRE1, stronger effect = lower value 1.01 | S. cerevisiae deletion strains, locus YHR142W, strain chs7, stronger effect = lower value 1.02 | S. cerevisiae deletion strains, locus YJL092W, strain hpr5, stronger effect = lower value 1.02 | S. cerevisiae deletion strains, locus YJL095W, strain BCK1 (second series), stronger effect = lower value 1.03 | S. cerevisiae deletion strains, locus YJL095W, strain BCK1, stronger effect = lower value 1.01 | S. cerevisiae deletion strains, locus YJL115W, strain asf1, stronger effect = lower value 1.03 | S. cerevisiae deletion strains, locus YJL129C, strain trk1, stronger effect = lower value 1.04 | S. cerevisiae deletion strains, locus YJL154C, strain vps35, stronger effect = lower value 1.02 | S. cerevisiae deletion strains, locus YJL164C, strain tpk1, stronger effect = lower value 1.02 | S. cerevisiae deletion strains, locus YJL166W, strain qcr8, stronger effect = lower value 1.05 | S. cerevisiae deletion strains, locus YJL187C, strain SWE1, stronger effect = lower value 1.03 | S. cerevisiae deletion strains, locus YJR066W, strain TOR1, stronger effect = lower value 0.949 | S. cerevisiae deletion strains, locus YKL160W, strain elf1, stronger effect = lower value 1.02 | S. cerevisiae deletion strains, locus YKR026C, strain gcn3, stronger effect = lower value 1.03 | S. cerevisiae deletion strains, locus YKR091W, strain srl3, stronger effect = lower value 1.03 | S. cerevisiae deletion strains, locus YLL001W, strain dnm1, stronger effect = lower value 1.04 | S. cerevisiae deletion strains, locus YLL026W, stronger effect = lower value 1.03 | S. cerevisiae deletion strains, locus YLL041C, strain sdh2, stronger effect = lower value 1.04 | S. cerevisiae deletion strains, locus YLR027C, strain aat2, stronger effect = lower value 1.03 | S. cerevisiae deletion strains, locus YLR113W, strain HOG1, stronger effect = lower value 0.993 | S. cerevisiae deletion strains, locus YLR221C, strain rsa3, stronger effect = lower value 1.03 | S. cerevisiae deletion strains, locus YLR258W, strain gsy2, stronger effect = lower value 1.04 | S. cerevisiae deletion strains, locus YLR262C, strain YPT6 (second series), stronger effect = lower value 1.05 | S. cerevisiae deletion strains, locus YLR320W, strain mms22, stronger effect = lower value 1.05 | S. cerevisiae deletion strains, locus YLR342W, strain FKS1, stronger effect = lower value 1.05 | S. cerevisiae deletion strains, locus YLR357W, strain rsc2, stronger effect = lower value 1.08 | S. cerevisiae deletion strains, locus YLR370C, strain arc18, stronger effect = lower value 1.05 | S. cerevisiae deletion strains, locus YLR384C, strain iki3, stronger effect = lower value 1.04 | S. cerevisiae deletion strains, locus YML120C, strain ndi1, stronger effect = lower value 1.01 | S. cerevisiae deletion strains, locus YMR058W, strain fet3, stronger effect = lower value 1.03 | S. cerevisiae deletion strains, locus YMR125W, strain sto1, stronger effect = lower value 1.04 | S. cerevisiae deletion strains, locus YMR129W, stronger effect = lower value 1.03 | S. cerevisiae deletion strains, locus YMR205C, strain PFK2, stronger effect = lower value 1.07 | S. cerevisiae deletion strains, locus YMR231W, strain pep5, stronger effect = lower value 1.03 | S. cerevisiae deletion strains, locus YNL071W, strain lat1, stronger effect = lower value 1.04 | S. cerevisiae deletion strains, locus YNL183C, strain NPR1, stronger effect = lower value 0.965 | S. cerevisiae deletion strains, locus YNL209W, strain ssb2, stronger effect = lower value 1.04 | S. cerevisiae deletion strains, locus YNL248C, strain rpa49, stronger effect = lower value 1.03 | S. cerevisiae deletion strains, locus YNL322C, strain KRE1 (second series), stronger effect = lower value 1.03 | S. cerevisiae deletion strains, locus YNR049C, strain mso1, stronger effect = lower value 1.04 | S. cerevisiae deletion strains, locus YOR001W, strain rrp6, stronger effect = lower value 1.02 | S. cerevisiae deletion strains, locus YOR070C, strain gyp1, stronger effect = lower value 1.03 | S. cerevisiae deletion strains, locus YOR080W, strain dia2, stronger effect = lower value 1.05 | S. cerevisiae deletion strains, locus YOR083W, strain WHI5, stronger effect = lower value 1.02 | S. cerevisiae deletion strains, locus YOR106W, strain vam3, stronger effect = lower value 1.03 | S. cerevisiae deletion strains, locus YOR231W, strain MKK1, stronger effect = lower value 1.01 | S. cerevisiae deletion strains, locus YOR265W, strain rbl2, stronger effect = lower value 1.04 | S. cerevisiae deletion strains, locus YOR270C, strain vph1, stronger effect = lower value 1.05 | S. cerevisiae deletion strains, locus YOR290C, strain snf2, stronger effect = lower value 0.974 | S. cerevisiae deletion strains, locus YPL051W, strain arl3, stronger effect = lower value 1.01 | S. cerevisiae deletion strains, locus YPL078C, strain atp4, stronger effect = lower value 1.03 | S. cerevisiae deletion strains, locus YPL106C, strain sse1, stronger effect = lower value 1.08 | S. cerevisiae deletion strains, locus YPL240C, strain hsp82, stronger effect = lower value 1.03 | S. cerevisiae deletion strains, locus YPL256C, strain CLN2, stronger effect = lower value 0.982
